Screens deposited in PubChem BioAssay by National Center for Advancing Translational Sciences (NCATS).
Hits are enriched below; roughly 18% of the tested compounds scored in any of these assays.
DT40 TDP1 CPT = qHTS for Inhibitors of human tyrosyl-DNA phosphodiesterase 1 (TDP1): qHTS in cells in presence of CPT; chicken DT40 Tdp1-/-;hTDP1 cells + 20 nM CPT, ATP luminescence, 48 h; Potency, µM (top dose mostly 46.2 µM), usual class: inhibitors; 420,000 tested, 12% active; AID 686979, 2013; also: nearly all actives have a fitted effect of over 55% in size
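Chicken DT40 Tdp1-/- cells stably complemented with human TDP1 were seeded at 400 cells/well in medium containing 20 nM camptothecin, exposed to pin-transferred compounds, and grown at 37 °C for at least 48 hr. Viability was read as ATP luminescence.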
CtBP-E1A blk = qHTS Assay for Inhibitors of the CtBP/E1A Interaction; AlphaScreen GST-E1A/His-CtBP binding, 1536-well; hits give low values; activity change, % (concentration not given with the values); 340,000 tested, 0.49% active; AID 651724, 2012; in the data active = activity change below about -65%; inconclusive = mostly about -30% to -63%
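GST-E1A and His-tagged CtBP (125 nM each as 5X stock) were preincubated with pin-transferred compound for 2 h at 37 °C in the dark, then glutathione donor and nickel acceptor beads were added for 1 h before AlphaScreen reading.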
Six1-Eya2 inh = qHTS Assay for Inhibitors of the Six1/Eya2 Interaction | Homeobox protein SIX1 (Homo sapiens) + Protein phosphatase EYA2 (Homo sapiens), … | AlphaScreen GST-Six1/His-Eya2 binding, biochemical; hits give low values | activity change, % (no concentration beside the values) | 360,000 tested, 0.56% active; in the data active = activity change below about -65%; inconclusive = mostly about -30% to -63%
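AlphaScreen with GST-Six1 and His-Eya2 (5X mix: 250 nM and 500 nM), glutathione donor and nickel acceptor beads; buffer 50 mM Tris pH 8.0, 300 mM NaCl, 1 mM TCEP; 1 h at 37 C in the dark.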
TDP1 block = qHTS Assay for Inhibitors of Tyrosyl-DNA Phosphodiesterase (TDP1); Tyrosyl-DNA phosphodiesterase 1 (Homo sapiens), Q9NUW8; recombinant TDP1, AlphaScreen DNA substrate cleavage; Potency, µM (top dose mostly 130 µM), hits mostly inhibitors; 350,000 tested, 0.28% active; AID 485290, 2010; also: nearly all actives have a fitted effect of over 40% in size
Target sequence (Q9NUW8 whole entry, looked up): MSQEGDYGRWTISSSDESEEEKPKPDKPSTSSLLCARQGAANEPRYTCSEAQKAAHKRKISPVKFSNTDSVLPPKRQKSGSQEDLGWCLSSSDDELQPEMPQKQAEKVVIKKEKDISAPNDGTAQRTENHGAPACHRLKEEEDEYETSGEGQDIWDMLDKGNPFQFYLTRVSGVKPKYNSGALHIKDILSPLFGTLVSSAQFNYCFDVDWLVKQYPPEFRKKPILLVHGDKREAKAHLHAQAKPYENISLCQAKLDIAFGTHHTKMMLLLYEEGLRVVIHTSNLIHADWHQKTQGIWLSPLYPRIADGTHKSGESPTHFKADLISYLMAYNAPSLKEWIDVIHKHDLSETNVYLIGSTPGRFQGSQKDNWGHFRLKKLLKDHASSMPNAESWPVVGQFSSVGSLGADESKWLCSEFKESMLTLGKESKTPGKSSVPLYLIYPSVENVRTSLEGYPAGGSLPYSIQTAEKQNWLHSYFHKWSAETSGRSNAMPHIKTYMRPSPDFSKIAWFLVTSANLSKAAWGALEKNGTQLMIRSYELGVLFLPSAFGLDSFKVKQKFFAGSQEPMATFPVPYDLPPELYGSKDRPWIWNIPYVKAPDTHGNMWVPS
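Steps: enzyme plus compound, 15 min RT; add biotin/phosphotyrosine-FITC oligonucleotide (15 nM final), react 5 min; add donor/acceptor beads (10 ug/ml final), 10 min; read AlphaScreen. Tdp1 at 1 nM final.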
IL-1B inflam inh = qHTS for Inhibitors of Inflammasome Signaling: IL-1-beta AlphaLISA Primary Screen; THP-1 LPS/ATP IL-1B secretion, AlphaLISA, 16 h; hits give low values; 360,000 tested, 4.7% active; activity change, % at 57.5 µM; AID 743279, 2014; in the data active = activity change below about -50%; inconclusive = mostly about -30% to -49%
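Secreted IL-1B measured by AlphaLISA bead assay after 16 h compound exposure of THP-1 cells; compounds (final up to 57.5 uM) added 1 h before LPS (250 ng/mL) and ATP (1.25 mM) stimulation; lower signal means less secretion.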
DT40 TDP1 no CPT = qHTS for Inhibitors of human tyrosyl-DNA phosphodiesterase 1 (TDP1): qHTS in cells in absence of CPT; DT40 Tdp1-/- hTDP1 cells, no CPT, ATP luminescence, 48 h; Potency, µM (doses to about 46.2 µM), actives largely listed as inhibitors; 420,000 tested, 15% active; also: nearly all actives have a fitted effect of over 55% in size
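Cells were dispensed at 400 per well, compounds added by pin tool, plates incubated ≥48 hr at 37 °C, then CellTiter-Glo added for 30 min at room temperature before luminescence reading. Line: DT40 Tdp1-/- complemented with hTDP1; camptothecin omitted.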
Hits are given with their value; n = inactive; u = inconclusive; x = not tested or not shown; [ ] = another dose, or the depositor's remark. Unless noted, calls follow the shape of the dose curve; as a rule, active = well fitted curve in the direction sought with a large enough effect; inconclusive = small, poorly fitted or top-dose-only effect, or another doubt; inactive = no such curve, though single readings can be large; an effect the other way counts as inactive or inconclusive.

SMILES	DT40 TDP1 CPT	CtBP-E1A blk	Six1-Eya2 inh	TDP1 block	IL-1B inflam inh	DT40 TDP1 no CPT
COc1ccc(/C=C/C(=O)N(C(C)C)C(C)C)cc1Br	u	n	n	n	n	12.6µM
CCCCn1c(N)c(N(Cc2ccccc2OC)C(=O)CCSC)c(=O)[nH]c1=O	n	n	n	n	n	n
Fc1cccc(/C=N/Nc2nccnc2Cl)c1	11.6µM	n	n	n	n	14.6µM
O=C(NCc1ccccn1)c1ccc(Cn2c(=S)[nH]c3ccccc3c2=O)cc1	n	x	n	n	n	u
O=C(O)C1=CC[C@@H](c2ccc(Cl)cc2)N(S(=O)(=O)c2ccc(Cl)cc2)C1	n	x	n	n	n	n
COc1ccc(/C(N)=N/OC(=O)CCC2CCCC2)cc1	n	n	n	n	u	n
COC(=O)c1cnc(Nc2nc(C(N)Cc3ccc(OC)cc3)cs2)nc1C(F)(F)F (centres undefined)	u	n	n	x	x	u
O=[N+]([O-])c1ccc(-c2ccc(/C=N/Nc3nc(N4CCCC4)nc(N4CCCC4)n3)o2)cc1	14.6µM	n	n	n	n	4.61µM
COc1ccc(-c2cc(C(=O)NCc3cn(C)nc3C)c3ccccc3n2)cc1OC	14.6µM	n	n	n	n	u
CC(=O)Nc1ccc(CN2CCN(C3CCCCC3)C(CCO)C2)cc1 (centres undefined)	n	n	n	n	n	n
COc1ccccc1C(=O)Nc1nc2cc3c(cc2s1)OCCO3	5.8µM	n	n	x	n	5.8µM
O=C1NC(Cc2ccc(O)cc2)c2nc3ccc(F)cc3c(=O)n2-c2cc3ccccc3cc21 (centres undefined)	u	n	n	x	n	26µM
COCCCn1c(SCc2nnc(-c3ccccc3)o2)nc2sc3c(c2c1=O)CCC3	u	n	n	n	n	u
CCNC(=O)N1c2ccc(OCC)cc2C(C)=CC1(C)C	u	n	n	n	n	18.4µM
O=S(=O)(Nc1ccc(-c2ccc(N3CCCC3)nn2)cc1)c1ccc(Cl)cc1	14.6µM	x	x	n	x	u
Cc1nc(N)nc(N)c1-c1ccc([N+](=O)[O-])cc1	u	n	n	x	n	1.46µM
CC(C)(C)NC(=O)COC(=O)CCC(=O)c1ccc(Cl)cc1	n	n	n	n	n	n
COc1ccc(CC(=O)Nc2cccc(-c3nnc(-c4ccco4)o3)c2)cc1	7.3µM	n	n	n	n	7.3µM
COc1cc([N+](=O)[O-])ccc1NC(=O)Nc1cnccn1	n	n	n	n	n	n
CCOc1ccc(-c2cc(C(=O)Nc3ccc4c(c3)OCCO4)c3ccccc3n2)cc1	u	n	n	n	n	10µM
Cc1ccc(C)c(NC(=O)c2nnn(CC(=O)Nc3cccc(C)c3C)c2N)c1	n	x	x	n	x	n
CCN(CC)C(=O)C(=O)Nc1cc(C(F)(F)F)ccc1Cl	n	n	n	n	n	n
COc1ccc(C2=CC(c3ccc(OC)c(OC)c3)n3nnnc3N2)c(OC)c1 (centres undefined)	u	n	n	n	n	u
CC(=O)Nc1ccc(NC(=O)c2cc(C)nn2-c2ccccc2)cc1	n	n	n	n	n	n
Cc1nc2c(C(=O)NCc3cccs3)cnn2c(C)c1Cc1ccccc1	x	x	x	n	x	x
SMILES	DT40 TDP1 CPT	CtBP-E1A blk	Six1-Eya2 inh	TDP1 block	IL-1B inflam inh	DT40 TDP1 no CPT
CCOC(=O)C1=C(C)N(c2ccccc2)C(=O)/C1=C\c1ccco1	u	n	n	n	-59	u
COc1ccc(OC)c(CCNC(=O)CN2C(=O)COc3ccc(S(=O)(=O)N4CCCCCC4)cc32)c1	x	x	x	n	x	x
CC(C)(C)OC(=O)N1CCC(c2c(C(=O)NC3CCN(Cc4ccccc4)CC3)cnn2-c2cccc(F)c2)CC1	12µM	x	x	n	x	9.2µM
CCn1c(SCc2ccc(F)cc2)nc2ccccc2c1=O	n	n	n	x	n	n
CCOc1ccc(NC(=O)COc2ccc(C(=O)NC(C)c3ccc(S(N)(=O)=O)cc3)cc2OC)cc1 (centres undefined)	n	n	n	x	n	u
O=C(O)c1cccc(N2C(=O)c3cccc4c(Cl)ccc(c34)C2=O)c1	u	n	n	n	-52	n
COc1cccc(NC(=O)C2CC(=O)n3cnnc3S2)c1 (centres undefined)	2.9µM	n	n	n	n	5.2µM
O=C(COc1ccc2c3c(c(=O)oc2c1)CCCC3)N1CCN(c2ccc(F)cc2)CC1	23µM	n	n	n	n	u
COc1ccccc1N1CCN(C(c2ccccc2)c2nnnn2Cc2ccccc2)CC1 (centres undefined)	14µM	x	x	x	x	16µM
Cc1oc2c(c1C(=O)c1ccccc1)C(=O)C(=O)c1ccccc1-2	1.2µM	u	u	n	-88	1.8µM
O=S1(=O)CCC(NC(=S)NCCNC(=S)NC2CCS(=O)(=O)C2)C1 (centres undefined)	n	n	n	n	n	n
CCN(CC)c1ccc(NC(=O)COc2ccccc2C#N)cc1S(=O)(=O)Nc1ccccc1OC	2.6µM	n	n	n	n	2.3µM
Cc1c(C(=O)N2CCC(C)CC2)c(S(=O)(=O)NCc2ccc(Cl)cc2)c(C)n1C	u	x	x	n	x	n
COc1cc(CCC(C)NCc2ccccc2)ccc1O (centres undefined)	n	n	n	x	n	n
O=C(OCC(=O)N1CCN(S(=O)(=O)c2ccc(Cl)cc2)CC1)c1ccc([N+](=O)[O-])o1	18µM	n	n	n	u	u
CCc1c(C)nc2cc(-c3ccc(OC)c(OC)c3)nn2c1N1CCCC1	u	n	n	n	u	23µM
CCOC(=O)c1cnc2ccc(C)cc2c1Nc1ccc(N(CC)CC)cc1	11.6µM	x	x	x	x	6.51µM
Cc1cccc(N(CC(=O)NCCSCc2ccccc2)S(C)(=O)=O)c1C	n	n	n	n	n	n
NC(=O)CC(NC(=O)c1ccc(Br)cc1)c1ccc(N2CCC(Cc3ccccc3)CC2)c([N+](=O)[O-])c1 (centres undefined)	16µM	n	n	x	n	n
CC(C)n1c(=N)c(C(=O)NCCc2ccccc2)cc2c(=O)n3ccccc3nc21	n	n	n	n	-52	u
O=C(/C=C(\O)c1ccccc1)c1ccccc1O	16.4µM	x	x	n	x	8.2µM
